Measured values taken from ChEMBL document CHEMBL3988442, “University of Dundee, Small-Polar-MMV Screening Library” (2021).
Where “and” joins values, the source holds several entries; their conditions need not be identical. Equal values may be shown once. The whole screen tested about 38,000 compounds, of which about 1,200 (3.2%) showed an effect of 50% or more. The median lay at about -58%. The sample holds strong results, similar compounds and a random draw of the others, so the mix is not that of the screen.

Test system: Plasmodium falciparum
Experiment: Calibr Malaria Delayed Death Assay SOP
Assay type: functional, organism-based
Parameters: scale not given: in the data most compounds retested in dose-response had high values
Conditions: concentration 4.99e-06 (unit not given; other assays of the set use mol/L)

Structure (SMILES) | Percent Effect | Percent Effect (4.99 µM)
COc1ccc2cnn(CC(=O)NC3CCCCC3)c(=O)c2c1OC | -20.95% | –
O=C(Nc1ccc(=O)n(Cc2ccccc2Cl)c1)C1CC1 | -14.36% | –
O=C(O)C(F)(F)F.O=C(O)C(F)(F)F.O=C(O)C(F)(F)F.c1cc(CN2CCCC23CCCN(Cc2ccoc2)C3)ccn1 (configuration not stated) | -115.9% | –
C=C(C)COc1ccccc1CNCCc1c[nH]cn1 | 4.371% | –
c1cc(CNCc2ccnc(N3CCCC3)c2)c2c(c1)OCO2 | -28.94% | –
COc1ccnc(N2CCC(OCCN3CCCCC3)C2)n1 (configuration not stated) | 51.05% | –
CCc1ccc(OCC(O)CN2CCN(CCO)CC2)cc1.Cl.Cl (configuration not stated) | -114.3% | –
CCn1nccc1CNC(=O)C1CCCCC1 | -119.3% | –
COc1ccc(-n2ccc(C(=O)NCCN3CCCCC3C)n2)cc1 (configuration not stated) | -78.7% | –
O=C(c1ccsc1)N1CCC2(CC1)CCN(S(=O)(=O)C1CC1)CC2 | 5.88% | –
COC(=O)C(O)C1CCN(Cc2cccc(-n3cccn3)c2)CC1 (configuration not stated) | -42.85% | –
CCNC(=O)CCN1CCCC1c1cccc2c1OCCO2 (configuration not stated) | 51.42% | –
O=C(O)C(F)(F)F.O=S(=O)(C1CC1)N1CCO[C@H]2[C@H](Oc3cccnc3)CC[C@@H]21 | -58.06% | –
CCCC1CCCN(Cc2csc(-c3cnn(C)c3)n2)CC1 (configuration not stated) | 52.75% | –
COc1c(C)cnc(CN(C)C(=O)c2ccccc2O)c1C | -65.02% | –
Cc1n[nH]c(C)c1CNC(=O)N1CCCC(Cc2nccn2C)C1 (configuration not stated) | -135.2% | –
COc1ccc(OC)c(-n2nnnc2SCC2CCCN(C)C2)c1 (configuration not stated) | 41.34% | –
CC(=O)N1CCN(C(=O)NCCc2ccc(Cl)s2)CC1 | -108.8% | –
CCc1ncc2c(n1)CN(CC(=O)Nc1ccncc1)CC2 | -164.3% | –
CN1CC[C@H](N(Cc2ccccc2)Cc2ccccc2)C[C@H](O)C1 | 71.85% | –
CN(CCCOc1ccccc1)S(=O)(=O)c1cnn(C)c1 | -2.544% | –
CCCn1cc(-c2cc(C(=O)N(C)C)c3ccc(C)cc3n2)cn1 | – | -45.66% and -43.3%
OC(CNC1CCSCC1)c1cccc(OCc2ccccc2)c1 (configuration not stated) | 73.71% | –
CN(C)S(=O)(=O)N1CCOCC1CC(=O)NCCOc1ccccc1 (configuration not stated) | -2.235% | –
O=S(=O)(Cc1ccccc1F)Cc1nnnn1C1CC1 | -164.7% | –

Structure (SMILES) | Percent Effect | Percent Effect (4.99 µM)
CC(C)Oc1ccc(C(O)CNCc2ccccc2C(F)(F)F)cc1 (configuration not stated) | 82.7% | –
O=C(C[C@@H]1COC[C@H]2CN(Cc3ccccc3)C[C@@H]12)N1CCCC1.O=C(O)C(F)(F)F | -13.07% | –
COc1ccc(CNc2c(C)cnc3c2c(=O)n(C)c(=O)n3C)cc1 | -41.96% | –
Cc1nccn1CCCN1CCCC(c2ccccc2)C1 (configuration not stated) | 77.62% | –
CN1CCCN(c2nccc(-c3c[nH]c4ccc(Br)cc34)n2)CC1 | 40.41% | –
CC(=O)Nc1c(C)noc1/C=C\c1ccc(S(=O)(=O)N2CCCC2)cc1 | 10.91% | –
CC(C)[C@H]1CN(c2ccnc(N)n2)C[C@@H]1NC(=O)C1(C#N)CCOCC1 | -66.36% | –
COc1cc(F)ccc1C(C(=O)O)N(C)CCN1CCOCC1 (configuration not stated) | 79.89% | –
Cc1ccc(C(=O)N2CCC3(CCC(=O)N(CC(C)O)C3)CC2)c(O)c1 (configuration not stated) | -27.05% | –
CN(Cc1ccccc1)c1ncccc1CNC1CCSCC1 | 25.77% | –
Cc1cc(C2CCCN(Cc3nnc(Cc4ccccc4)o3)C2)n[nH]1 (configuration not stated) | -117.5% | –
CC(C)CN1C(=O)C2(CCN(Cc3ccsc3)C2)c2ccccc21.O=C(O)C(F)(F)F (configuration not stated) | -33.32% | –
Cc1ccsc1CN(CCCC(F)(F)F)Cc1ccccn1 | -90.49% | –
COCCN1C(=O)CC(c2cccnc2)C12CCN(C(=O)C1CC1)CC2.O=C(O)C(F)(F)F (configuration not stated) | -113.7% | –
Cc1cccc(CN2CCc3ncnc(N4CCCC4)c3CC2)n1.O=C(O)C(F)(F)F | -17.07% | –
COCCC1COC2(CCN(C(=O)c3cccn3C)CC2)C1 (configuration not stated) | -157.5% | –
CC(c1nc(C2CC2)no1)N1CCN(CCN2CCCC2=O)CC1 (configuration not stated) | -34.43% | –
CN(CCOCC(F)(F)F)CC1CCN(CCO)CC1 | 17.18% | –
Cc1cccc(N2Cc3nc(N4CCC(C)CC4)ncc3C2=O)c1 | -105.8% | –
O=S(=O)(NCC1CCN(CCN2CCOCC2)C1)c1ccccc1F (configuration not stated) | -18.99% | –
COC1COC2(CCN(Cc3cccc(C#N)c3)CC2)C1.O=C(O)C(F)(F)F (configuration not stated) | -4.356% | –
CC(C1CCN(Cc2ccc(OC(F)F)cc2)CC1)N1CCOCC1 (configuration not stated) | -27.61% | –
O=C(C1CCOCC1)N1C[C@H]2CCC[C@@]2(COc2cccnc2)C1.O=C(O)C(F)(F)F | -16.46% | –
CCC(CC)CN1CCC2(CCCN(c3ncccn3)C2)C1 (configuration not stated) | 60.59% | –
O=C(CCN1CCc2[nH]nc(C(F)(F)F)c2C1)Nc1ccccc1 | -17.85% | –

Structure (SMILES) | Percent Effect | Percent Effect (4.99 µM)
Cc1ccc(C(=O)N2CCCC3(C2)C(=O)N(C)c2ccccc23)c(=O)[nH]1 (configuration not stated) | -167.7% | –
COCCn1ccc(=O)c(OCC(=O)Nc2cccc(OC)c2)c1C | -50.47% | –
CS(=O)(=O)CC(=O)N1C[C@H]2CCC[C@@]2(COCc2ccncc2)C1.O=C(O)C(F)(F)F | -43.79% | –
CCn1cc(CN2CCCC(COc3ccccc3F)C2)cn1 (configuration not stated) | 72.55% | –
CNc1c(NCc2ccco2)c(=O)c1=O | -69.06% | –
CN1C(Cn2cccn2)C[C@@H]2CN(Cc3cnn(C)c3)CC[C@@H]21 (some centres not stated) | -48.63% | –
CCN(Cc1ccco1)C(=O)C1=NN(c2ccccc2)C(=O)CN1 | 59.42% | –
Cc1cc2nc(C(C)C)cc(N3CCC(O)CC3)n2n1 | -114.9% | –
CCN(CC)[C@H]1COC[C@@H]2CN(Cc3cnn(C)c3)C[C@@H]21 | -7.149% | –
Oc1ccc2oc3c(c2c1CN1CCOCC1)CCCC3 | 15.46% | –
Cc1ccc2c(c1)CCC21CCN(CCO)CC1 | 15.58% | –
COc1ccc(CN2CCCC2c2cccc(F)c2)c(OC)c1OC (configuration not stated) | 58.64% | –
Cc1nc(N2CCCC2)nc2c1CN(C(C)C)CC2.O=C(O)C(F)(F)F | -39.09% | –
CN(C)c1no[n+]([O-])c1-c1ccccc1 | -137.1% | –
CCN(CC)C(CNS(=O)(=O)c1ccc(C(N)=O)cc1)c1ccco1 (configuration not stated) | -82.08% | –
CS(=O)(=O)C1(C(=O)NC2CCc3nccn3C2)CCCC1 (configuration not stated) | -116.8% | –
CCC(CO)N(Cc1cccs1)C(=O)CNS(=O)(=O)c1cccs1 (configuration not stated) | -105.8% | –
Cn1cc(CN2CCC3(CC2)CN(c2cccnc2)C(=O)CO3)cn1 | -97.96% | –
C[C@]1(O)CN(CCO)CC[C@@H]1Oc1cccc(F)c1 | 63.55% | –
Cc1cc2nc(SCC(=O)N3CCOCC3)n(CC(C)C)c(=O)c2[nH]1 | -82.87% | –
CN(C)c1ncccc1NC(=O)C1CN(Cc2ccccc2)CCO1 (configuration not stated) | -7.192% | –
O=C(c1ccco1)N1C[C@H]2CN(Cc3cccc(F)c3)C(=O)[C@H]2C1 | -97.73% | –
Cc1cc(CN2CCC(CNS(=O)(=O)c3ccc(C)s3)CC2)c(C)o1 | 87.35% | –
CC1(NC(=O)Cc2csc(-c3cccc(Cl)c3)n2)CCS(=O)(=O)C1 (configuration not stated) | -114.6% | –
COc1ccccc1N1CCC(CNC(=O)N(C)Cc2ccco2)C1 (configuration not stated) | -114.8% | –

Structure (SMILES) | Percent Effect | Percent Effect (4.99 µM)
Cc1nccn1Cc1nnc(C2CCCN(c3ncccc3F)C2)n1C (configuration not stated) | -123.3% | –
Cc1nn(CC(=O)N2CCN(Cc3cnn(C)c3C)CC2)cc1Cl | -81.13% | –
COc1ccc(CCNC(C)c2ccc3[nH]c(=O)[nH]c3c2)cc1OC (configuration not stated) | -75.57% | –
COc1ccccc1C(C)(C)NCc1ccc(C)o1 | 77.27% | –
c1ccc(C2CN(C3CC3)CC3(CCN(Cc4cscn4)CC3)C2)cc1 (configuration not stated) | 80.59% | –
O=C(NCC1(O)CCOC1)NCC1(c2ccccc2Cl)CC1 (configuration not stated) | 1.417% | –
CC(=O)N1CCO[C@@H]2CN(C(=O)NCc3ccccc3)CC[C@@H]2C1 | -111.3% | –
Cc1ccc(-c2ccc(C3CNCCO3)nc2)cc1.Cl (configuration not stated) | 82.68% | –
N#CCCNC(=O)c1ccn(-c2ccc3ccccn23)n1 | -51.94% | –
COc1ccc(C(=O)N2CCC(Nc3cccnn3)CC2)cn1 | -79.23% | –
COc1cc(NC(=O)NCC2CCCO2)cc(OC)c1 (configuration not stated) | -111.7% | –
Cn1cc(NC(=O)CNC(=O)N2CCN(c3ccc(Cl)cc3)CC2)cn1 | 2.407% | –
Cc1ccc(C(CNCc2ccncc2)N2CCOCC2)s1 (configuration not stated) | -46.8% | –
CCNC(=O)Cc1ccc(-c2cccc3c2CCNC3)cc1 | -6.885% | –
CC(C)c1nccn1-c1cncc(C2CCCN(C3CCCCC3)C2)n1 (configuration not stated) | 18.59% | –
Cc1ccc(N2CCc3sc(C(=O)NCCN4CCCC4)cc32)nn1 | -55.34% | –
Cc1cc(Cl)cc(C)c1CNC1CCN(CC(=O)N(C)C)CC1 | 52.71% | –
CCNC(=O)[C@@H]1C[C@H](N)CN1c1cc(C(F)(F)F)nc(N2CCCC2)n1 | 54.16% | –
Cc1nnc(NC(=O)CN2CCCC(Cn3cncn3)C2)s1 (configuration not stated) | -101.2% | –
c1cc(-c2cnccn2)cc(-c2ccn(CCCN3CCCCC3)n2)c1 | 18.71% | –
O=C(NCCCN1CCOCC1)c1ccc(-n2ccc3ccccc32)s1 | 33.29% | –
CN1CCC2(CC1)CN(C(=O)c1ccncc1)Cc1ccccc12 | -65.66% | –
